Pol eta inh-1: DNA polymerase eta (human) inhibition. Q9Y253. recombinant Pol eta, fluorescent DNA replication assay. Potency, µM (highest dose often 114 µM), for the others: at the highest dose activity change, negative = inhibition, most hits filed as inhibitors. 390,000 compounds, 1.2% hits; note: % is set by controls: 0 for no effect and ±100 for the full control effect
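Pol eta at 10 nM preincubated with compounds 15 min at room temperature; reaction started with fluorescent substrate (50 nM final) and read kinetically at 0 and 10 min.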
FEN1 inhibitor: blocks human flap endonuclease 1 | P39748 | Recombinant FEN1 flap cleavage, fluorescence, 15 min | Potency, µM (top dose mostly 114 µM), for the others: top-dose activity change, negative = inhibition, hits mostly inhibitors | 390,000 compounds, 0.35% hits | AID 588795; note: % is set by controls: 0 for no effect and ±100 for the full control effect; nearly all actives have a fitted effect of over 65% in size
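Enzyme 10 nM, 15 min RT preincubation with compound; start with substrate 50 nM final; reads at 0 and 15 min; qHTS titration, four-parameter Hill fit.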
Pol kappa inh-1: blocks human DNA polymerase kappa activity; purified Pol kappa, fluorescent DNA synthesis assay, 10 min; Potency, µM (highest dose often 107 µM), without a hit: at the top dose activity, negative = inhibition, usual class: inhibitors; 400,000 compounds, 0.53% hits; AID 588579; note: % is set by controls: 0 for no effect and ±100 for the full control effect
Target sequence (Q9UBT6 whole entry, looked up): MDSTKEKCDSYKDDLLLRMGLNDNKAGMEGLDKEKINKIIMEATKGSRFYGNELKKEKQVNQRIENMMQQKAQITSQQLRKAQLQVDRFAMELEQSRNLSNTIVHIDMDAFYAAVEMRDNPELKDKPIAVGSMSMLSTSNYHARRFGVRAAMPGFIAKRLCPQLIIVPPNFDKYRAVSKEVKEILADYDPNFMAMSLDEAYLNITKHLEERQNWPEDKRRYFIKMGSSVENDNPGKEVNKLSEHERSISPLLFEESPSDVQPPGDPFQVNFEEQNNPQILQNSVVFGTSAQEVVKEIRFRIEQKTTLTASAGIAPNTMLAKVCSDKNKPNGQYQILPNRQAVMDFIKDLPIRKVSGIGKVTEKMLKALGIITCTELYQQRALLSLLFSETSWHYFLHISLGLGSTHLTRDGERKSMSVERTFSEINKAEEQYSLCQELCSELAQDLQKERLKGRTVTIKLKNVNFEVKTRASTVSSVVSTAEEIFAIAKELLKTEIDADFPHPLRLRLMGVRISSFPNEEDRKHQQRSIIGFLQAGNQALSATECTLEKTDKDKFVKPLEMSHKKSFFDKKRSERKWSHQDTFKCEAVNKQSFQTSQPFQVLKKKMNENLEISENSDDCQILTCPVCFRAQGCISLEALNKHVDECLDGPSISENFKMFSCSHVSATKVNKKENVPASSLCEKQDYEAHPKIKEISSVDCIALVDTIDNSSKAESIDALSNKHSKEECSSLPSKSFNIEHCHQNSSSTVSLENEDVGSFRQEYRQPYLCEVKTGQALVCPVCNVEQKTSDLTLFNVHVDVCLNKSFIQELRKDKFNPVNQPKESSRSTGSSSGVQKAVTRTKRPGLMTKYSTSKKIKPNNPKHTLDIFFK
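First, compounds were pin-transferred onto 10 nM Pol kappa. After 15 min at room temperature, substrate was added to 50 nM final. Fluorescence was then measured kinetically at 0 and 10 min.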
POLB inh: DNA polymerase beta (human) inhibition. P06746. Pol beta primer extension/strand displacement, fluorescence kinetic. Potency, µM (top dose mostly 114 µM), without a hit: at the top dose activity change, negative = inhibition, most hits filed as inhibitors. 340,000 compounds, 1.3% hits. AID 485314; note: % is set by controls: 0 for no effect and ±100 for the full control effect
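Kinetic readout of DNA synthesis with strand displacement by Pol beta. Compound and 10 nM enzyme sit 15 min at room temperature; 50 nM substrate starts the reaction, read immediately and at 10 min.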
Pol iota inh: DNA polymerase iota (human) inhibition; Q9UNA4; Pol iota fluorescent replication assay, 10 min; Potency, µM (series often up to 115 µM), for the others: at the highest dose activity, negative = inhibition, usual class: inhibitors; 390,000 compounds, 1% hits
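Fluorescent replication assay read twice, at 0 min and 10 min after adding 50 nM (final) substrate. Enzyme (10 nM) and compounds were first incubated 15 min at room temperature; enzyme-free buffer wells were negative controls.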
WRN helicase inh: inhibitors of human WRN helicase; Q14191; Potency, µM (series often up to 114 µM), without a hit: top-dose activity change, negative = inhibition, actives largely listed as inhibitors; WRN helicase unwinding, fluorescent forked duplex, kinetic; 360,000 compounds, 0.46% hits; AID 651768; note: % is set by controls: 0 for no effect and ±100 for the full control effect; nearly all actives have a fitted effect of over 55% in size
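Fluorescence dequenching readout, ex 525 nm/em 598 nm, kinetic mode: forked duplex DNA (100 nM final) with adjacent fluorophore and quencher unwound by WRN (20 nM final) with 2 mM ATP. Compound preincubation 15 min, room temperature.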
Pol kappa inh-2: confirmation of human DNA polymerase kappa inhibitors. Potency, µM, usual class: inhibitors. purified Pol-kappa, fluorescent strand-displacement substrate. 920 compounds, 76% hits. shares compounds with Pol eta inh-1. AID 720501
Pol eta inh-2: Pol eta (human) inhibition, cherry-pick confirmation; 2,600 compounds, 64% hits; Pol eta primer extension, TAMRA/BHQ fluorescence, 10 min; AID 720502; Potency, µM, usual class: inhibitors; shares compounds with Pol eta inh-1
Numbers without * were called inactive; ? = inconclusive; · = no result given; [ ] = dose if it differs, or a comment. Most compounds without a hit are left out; they make up all but 2.4% or so of the library. Calls come from the whole dose curve; as a rule, active = well fitted curve in the direction sought with a large enough effect; inconclusive = small, poorly fitted or top-dose-only effect, or another doubt; inactive = no such curve, though single readings can be large; an effect the other way counts as inactive or inconclusive. Potency is the fitted concentration of half-maximal effect.

SMILES	Pol eta inh-1	FEN1 inhibitor	Pol kappa inh-1	POLB inh	Pol iota inh	WRN helicase inh	Pol eta inh-2	others
C/C(=N\Nc1ccc(C(=O)O)cc1)c1ccc2c(c1)Nc1ccccc1S2	25.1µM*	?	?	?	22.4µM*	-34.8%	75.7*
CC(=O)c1ccc(-c2c(C3C4C=CCCC4(C)C(=O)N3Cc3ccccc3)ccc3ccccc23)cc1 (stereo unspecified)	·	7.1%	-1.2%	·	18.9%	·	·
COCCNc1ccc2cc(S(=O)(=O)N3CCCCC3)ccc2n1	-18.7%	20.5%	-5.6%	7.4%	20.2%	·	·
c1ccc(Cn2nnnc2C(c2ccccc2)N2CCN(Cc3ccncc3)CC2)cc1 (stereo unspecified)	·	10.6%	0.8%	·	7.5%	·	·
COc1cc(C(=O)CC2(O)C(=O)N(Cc3ccccc3Cl)c3ccccc32)cc(OC)c1OC (stereo unspecified)	-10.5%	0.0%	3.3%	1.0%	26.7%	·	·
CC(=O)Nc1ccc2cc3ccc(NC(C)=O)cc3nc2c1	?	?	-17.8%	-20.5%	?	7.7%	·
O=C(CN1C(=O)S/C(=C\c2ccccc2)C1=O)NC1CCS(=O)(=O)C1 (stereo unspecified)	-2.1%	5.8%	9.8%	42.1%	45.4%	0.1%	·
CCC1CN(C(=O)Nc2ccc(Br)cc2F)c2ccccc2S1 (stereo unspecified)	-10.2%	15.6%	-10.4%	2.0%	1.6%	·	·
COCc1cc(C)n(CC(=O)N/N=C/c2ccc(-c3ccc(Cl)c(C(=O)O)c3)o2)c(=O)c1C#N	10µM*	4.6%	?	20µM*	22.4µM*	?	42.6*
O=C(Cc1ccc(S(=O)(=O)N2CCOCC2)s1)NC1CCCCC1	20µM*	-6.0%	?	·	44.7µM*	-29.2%	?
Cc1ccc(-n2c3nc(=O)[nH]c(=O)c-3cc3cc([N+](=O)[O-])ccc32)cc1C	20µM*	?	-7.5%	-7.5%	50.3%	?	?
CC(C)(C)C(=O)Oc1ccc(S(=O)(=O)Nc2ccccc2C(=O)NCC(=O)O)cc1	·	·	1.2%[19.4 µM]	·	·	·	·
COc1ccc(C(=O)n2nc(-c3ccco3)nc2NCc2cccs2)cc1	-21.3%	7.3%	4.5%	-0.6%	-2.6%	·	·
CCn1c(C)nc2cc(C(=O)N/N=C(\C)c3ccc(N4CCOCC4)cc3)ccc21	-14.1%	-8.7%	-16.8%	-10.2%	-13.0%	-4.9%	·
O=C(O)c1cccc(N2C(=O)C=CC2=O)c1	20µM*	·	·	·	·	-24.9%[11.6 µM]	53.6*
Cc1ccc(NC(=O)CN2C(=O)C3(SCC(=O)N3c3ccc(F)c(F)c3)c3ccccc32)c(C)c1 (stereo unspecified)	-23.3%	6.5%	-8.2%	0.6%	2.5%	·	·
CN(CCOc1ccccc1)C(=O)CCc1nc2sc3c(c2c(=O)[nH]1)CCCC3	?	3.2%	-35.4%	?	25.1µM*	5.7%[11.6 µM]	?
Cc1ccc2c(c1)c1nnc(SCC(=O)Nc3ccccc3C(F)(F)F)nc1n2CC(=O)O	-7.8%	-2.0%	7.0%	2.5%	30.9%	-21.3%	·
Cc1ccccc1NCC(=O)N=Nc1c(O)[nH]c2ccc([N+](=O)[O-])cc12	-9.0%	-2.5%	-28.6%	9.2%	43.8%	-6.9%	·
Cc1cccc(C(=O)Nc2ccc3nc(SCC(=O)N4CCCC4)sc3c2)c1	-7.0%	-14.3%	-7.6%	-0.5%	34.4%	·	·
c1csc(Cc2nn3c(-c4n[nH]c5c4CCC5)nnc3s2)c1	11.2µM*	-4.5%	-33.1%	28.2µM*	?	-35.5%	?
Cc1ccc(S(=O)(=O)N2[C@@H](c3ccc(C(C)(C)C)cc3)C(C(=O)O)=CC[C@H]2c2cccs2)cc1	-6.7%	-0.1%	-18.8%	·	7.1%	-4.9%	·
O=C1Nc2ccccc2Oc2cc(Oc3ccccc3)ccc21	·	-24.5%	?	-41.6%	79.4µM*	·	?
COc1ccc(-c2ccc(C3C4C=CCCC4(C)C(=O)N3Cc3ccccc3)c(F)c2)cc1 (stereo unspecified)	·	6.7%	15.5%	·	-19.8%	·	·
O=C(Cc1ccc(F)cc1)N(c1ccccc1)C1C=CS(=O)(=O)C1 (stereo unspecified)	-12.6%	5.7%	-0.2%	35.1%	47.2%	-0.1%	·
SMILES	Pol eta inh-1	FEN1 inhibitor	Pol kappa inh-1	POLB inh	Pol iota inh	WRN helicase inh	Pol eta inh-2	others
COc1cc(/C=C2/C(C)=C(C#N)c3nc(N)c(C#N)c(C)c32)ccc1OCC(=O)O	17.8µM*	?	89.1µM*	?	?	?	30.1*
Cn1cc(S(=O)(=O)c2ccccc2)c(=O)c2cc(F)c(N3CCN(c4ccc(F)cc4)CC3)cc21	-17.4%	-8.4%	-12.2%	7.1%	-15.1%	·	·
O=C(O)/C(=C/c1ccco1)NC(=O)c1ccccc1	11.2µM*	-14.5%	-38.6%	39.8µM*	?	-16.4%	?	Pol kappa inh-2=47.4*
CC[C@H](C)[C@H](NC(=O)[C@@H](NC(=O)[C@@H](NC(=O)[C@H](CCC(=O)O)NC(=O)[C@H](CCC(=O)O)NC(=O)[C@H](CCC(=O)O)NC(=O)[C@H](C)NC(=O)[C@@H](N)CC(C)C)C(C)C)C(C)C)C(=O)N[C@@H](CCCNC(=N)N)C(=O)N[C@@H](CO)C(=O)N[C@@H](C)C(=O)N[C@@H](CC(N)=O)C(=O)N[C@@H](Cc1ccccc1)C(=O)N[C@H](C(=O)N[C@@H](CC(=O)O)C(=O)N[C@@H](CC(N)=O)C(=O)O)[C@@H](C)O	·	·	20.6%[60.1 µM]	·	·	·	·
C=CC1=C(C(=O)O)N2C(=O)C(NC(=O)Cc3ccccc3)C2SC1 (stereo unspecified)	22.4µM*	-13.4%	79.4µM*	?	12.6µM*	?	67.5*
Cc1cc(/C=C(/C#N)c2nc3ccccc3[nH]2)c(C)n1-c1ccccc1C(=O)O	17.8µM*	-5.6%	?	20µM*	11.2µM*	?	37.9*	Pol kappa inh-2=16.8*
COc1ccc(OC)c(CCNC(=O)c2cc3c(=O)oc4ccc(C)cc4c3s2)c1	-21.7%	-1.1%	0.2%	21.6%	25.5%	·	·
COC(=O)c1c(C)cc(O)cc1O	-13.7%	-0.2%	21.1%	·	20.2%	7.8%	·
NCCCC[C@H](NC(=O)CNC(=O)[C@@H]1CCCN1C(=O)[C@H](Cc1ccc(O)cc1)NC(=O)CN)C(=O)N[C@@H](Cc1ccccc1)C(=O)O	·	·	7.7%[60.1 µM]	·	·	·	·
O=C(O)c1ccc2c(=O)n3cc(C(=O)c4ccccc4O)cc(Cl)c3nc2c1	8.91µM*	35.5µM*	-51.2%	?	?	-35.0%	12*
COc1cc(/C=C2\Oc3cc(O)ccc3C2=O)ccc1O	-13.2%	?	-29.3%	?	?	?	·
Cc1cc(C)c(NC(=O)C2CCN(C(=O)N3CC(C)Oc4ccc(Cl)cc43)CC2)c(C)c1 (stereo unspecified)	-16.4%	-10.6%	-21.0%	4.5%	22.8%	·	·
CCCCN(CCCC)C(=O)c1c[nH]c2ccc(S(=O)(=O)Nc3cccc(Cl)c3C)cc2c1=O	39.8µM*	2.4%	-15.3%[60.1 µM]	35.5µM*	79.4µM*	·	75.7*	Pol kappa inh-2=15*
O=C(Nc1ccc(O)cc1)c1ccc2c(c1)C(=O)N(Cc1ccco1)C2=O	14.1µM*	-17.0%	-27.9%	0.7%	?	?	67.5*
COCCN(C(=O)COC(=O)Cc1coc2cc3c(cc12)CCC3)c1c(N)n(Cc2ccccc2)c(=O)[nH]c1=O	20µM*	2.9%	?	·	28.2µM*	?	75.7*
CN(CC(=O)Nc1ccc(F)cc1)C(=O)c1cc(-c2ccco2)nc2ccccc12	39.8µM*	9.7%	?	·	15.8µM*	?	?

Assay outcomes deposited in PubChem BioAssay by National Center for Advancing Translational Sciences (NCATS).
